PubChem BioAssay
Values joined by “and” are separate entries in the source; they are usually repeats but may differ in a detail not shown here. Identical values can stand only once. Records with an inconclusive call do not appear. Active and inactive are the calls of the source. Unless noted, no cut-off is given here; in the data, nearly all actives have AC50 up to about 26 µM.

Legend:
[1] = system: Neuropilin-2 / VEGF-C interaction (human); test: inhibitors of NRP2–VEGF-C binding, biochemical, microplate binding format, z-score (AID 743281; call rule not given here); conditions: microplate NRP2/VEGF-C binding assay; stronger effect = lower value
[2] = growth inhibition of DIPG glioma cells, dose response, cell-based, SU-DIPG-XIII, MIPE5.0, CellTiter-Glo, qHTS (AID 1347064; cut-off not given, nearly all actives have AC50 up to about 23 µM;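 for AC50: cells exposed to compound for 48 hours before the viability read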); conditions: SU-DIPG-XIII viability, CellTiter-Glo ATP luminescence
[3] = viability loss in pontine glioma line – cell-based, SU-DIPG-XXV, MIPE5.0, CellTiter-Glo, qHTS, dose response (AID 1347065); conditions: CellTiter-Glo ATP luminescence;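 note: cells exposed to compound for 48 hours before ATP readout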
[4] = liver-stage malaria parasite growth inhibition, primary screen, cell-based, HepG2, luciferase luminescence, HepG2 viability (AID 624349; in the data active = parasite load remaining mostly below about 12%, no sharp cut-off; inactive = mostly above about 10%;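 note: 100% = mean of DMSO negative control wells on the same plate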); conditions: P. berghei liver stage in HepG2, luciferase luminescence, concentration not given here; parasite load remaining: stronger effect = lower value; viability: measured here: HepG2 viability without parasites
[5] = system: Aerobactin synthetase IucA (Klebsiella pneumoniae); test: IucA aerobactin synthetase inhibitors, biochemical, Tocris library, absorbance (AID 1345561; call rule not given here;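 note: 100% = enzyme without compound and 0% = no enzyme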); conditions: purified IucA enzyme assay, absorbance (OD) read-out; stronger effect = lower value;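 tested at 8 µM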
[6] = inhibitors of Cryptococcus chitosan production, flow cytometry, Cibacron Brilliant Red staining (AID 1347148; call rule not given here;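 note: compound exposure lasted three days at 37 degrees C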); conditions: Cryptococcus neoformans chitosan, stronger effect = lower value; at 99.1 µM unless noted
[7] = modifiers of HSF1 nuclear foci, imaging, Selleck Cancer Library (AID 1347162; in the data active = plate-normalised HSF1 focus index below about 0.46); conditions: human cells, at 10 µM; SSMD: measured here: HSF1 foci SSMD mean; cell count: measured here: cell number; plate-normalised HSF1 focus index: stronger effect = lower value
[8] = LFS_MB_1R medulloblastoma cell growth inhibition, synergistic combos for chromothripsis tumors, cisplatin or BGB combos (AID 1671452; in the data active = inhibition above about 80%;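 note: cells exposed for 96 hours before readout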); conditions: LFS_MB_1R medulloblastoma cells, stronger effect = higher value
[9] = CRL2098 osteosarcoma cell growth inhibition, synergistic combos for chromothripsis tumors, BGB or cisplatin IC20 combos (AID 1671454; in the data active = inhibition above about 80%;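 note: cells exposed for 96 h before readout; 0% = vehicle DMSO and 100% = killing by high DMSO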); conditions: CRL2098 osteosarcoma cells, drug combinations, stronger effect = higher value
[10] = HD-MB03 medulloblastoma cell growth inhibition, synergistic combos for chromothripsis tumors, BGB or cisplatin IC20 combos (AID 1671455; in the data active = inhibition above about 83%;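 note: 0% = vehicle DMSO and 100% = high DMSO as cytotoxic control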); conditions: HD-MB03 medulloblastoma cells, stronger effect = higher value
[11] = UWB1.289 ovarian carcinoma cell growth inhibition, synergistic combos for chromothripsis tumors, BGB or cisplatin combos (AID 1671456; in the data active = inhibition above about 80%;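 note: cells exposed to compound for four days; 0% = vehicle DMSO and 100% = killing by high DMSO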); conditions: UWB1.289 ovarian carcinoma cells, stronger effect = higher value
[12] = LFS_MB_2R medulloblastoma cell growth inhibition, synergistic combos for chromothripsis tumors, cisplatin combos (AID 1671457; in the data active = inhibition above about 80%;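 note: cells exposed to compound for four days before readout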); conditions: LFS_MB_2R medulloblastoma cells, stronger effect = higher value
[13] = UWB1.289_BRCA1 ovarian cancer growth, cell-based, BGB or cisplatin combinations (AID 1671459; in the data active = inhibition above about 80%); conditions: UWB1.289 BRCA1 ovarian carcinoma, drug combinations, stronger effect = higher value
[14] = human astrocyte viability loss, single and combined drugs, cytotoxicity control for chromothriptic childhood tumor combination screen, cell-based, BGB or cisplatin IC20 combos (AID 1671460; in the data active = inhibition above about 80%;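 note: cells exposed to compounds for 96 hours before viability readout; 0% = vehicle and 100% = killing control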); conditions: Human astrocytes, drug combinations, stronger effect = higher value
[15] = measured here: combination with cisplatin, at 0.5 µM
[16] = measured here: combination with cisplatin, at 5 µM

## NNCCc1ccccc1
[1]
  z-score: -0.0568 (inactive)
[2]
  outcome: inactive
[3]
  outcome: inactive

## COc1ccccc1OCCNCC(O)COc1cccc2[nH]c3ccccc3c12 (stereo not given)
[4]
  parasite load remaining: 91.3% (inactive) and 56.7% (inactive) and 56.6% (inactive)
[1]
  z-score: 1.06 (inactive)
[5]
  remaining activity: 112% (inactive)

## CCc1cc(C(N)=S)ccn1
[3]
  outcome: inactive

## CCN(Cc1ccncc1)C(=O)C(CO)c1ccccc1 (stereo not given)
[5]
  remaining activity: 104% (inactive)

## O=C(C1CCCCC1)N1CC(=O)N2CCc3ccccc3C2C1 (stereo not given)
[2]
  outcome: inactive
[3]
  outcome: inactive

## N[C@@H](Cc1cc(I)c(Oc2cc(I)c(O)c(I)c2)c(I)c1)C(=O)O
[2]
  outcome: inactive
[3]
  outcome: inactive

## CCCc1cc(=O)[nH]c(=S)[nH]1
[2]
  outcome: inactive
[3]
  outcome: inactive

## O=C(O)c1cc(=O)c2c(OCC(O)COc3cccc4oc(C(=O)O)cc(=O)c34)cccc2o1
[2]
  outcome: inactive

## NNC(=O)c1ccncc1
[3]
  outcome: inactive

## O=c1[nH]cnc2[nH]ncc12
[4]
  parasite load remaining: 54% (inactive) and 101% (inactive) and 124% (inactive)
  viability: 90.8% and 70.7% and 94.2%
[2]
  outcome: inactive

## CCCc1nc2c(C)cc(-c3nc4ccccc4n3C)cc2n1Cc1ccc(-c2ccccc2C(=O)O)cc1
[1]
  z-score: -0.492 (inactive)
[2]
  outcome: inactive
[3]
  outcome: inactive

## O=C(O)c1cccnc1
[3]
  outcome: inactive

## CC1=NS(=O)(=O)c2cc(Cl)ccc2N1
[1]
  z-score: -0.142 (inactive)
[5]
  remaining activity: 104% (inactive)
[6]
  fold fluorescence: 4.83 [at 216.8 µM] (inactive)

## CC(COc1ccccc1)N(CCCl)Cc1ccccc1 (stereo not given)
[2]
  outcome: inactive
[3]
  outcome: inactive

## O=C1c2c(O)ccc(O)c2C(=O)c2c(NCCNCCO)ccc(NCCNCCO)c21
[2]
  AC50: 10.5 µM (active)
[3]
  AC50: 11.8 µM (active)
[7]
  SSMD: -1.6
  cell count: 7320
  plate-normalised HSF1 focus index: 0.898 (inactive)
[8]; at 0.5 µM
  inhibition: -4.33% (inactive)
[8]; measured here: combination with BGB IC40, at 0.05 µM
  inhibition: 1.71%
[8]; [15]
  inhibition: 72.8%
[8]; [16]
  inhibition: 94.2%
[9]; at 0.5 µM
  inhibition: 7.34% (inactive)
[9]; measured here: combination with BGB at IC20, at 0.5 µM
  inhibition: 20.4%
[9]; measured here: combination with cisplatin at IC20, at 0.5 µM
  inhibition: -13.9%
[10]; at 0.5 µM
  inhibition: 88% (active)
[10]; measured here: combo with BGB at IC20, at 0.5 µM
  inhibition: 86.5%
[10]; measured here: combo with cisplatin at IC20, at 0.5 µM
  inhibition: 84.8%
[11]; at 0.5 µM
  inhibition: 64.9% (inactive)
[11]; measured here: inhibition with BGB combination, at 0.05 µM
  inhibition: -29.8%
[11]; measured here: inhibition with cisplatin combination, at 0.05 µM
  inhibition: -25.8%
[12]; at 0.5 µM
  inhibition: -5.4% (inactive)
[12]; [15]
  inhibition: 20.8%
[12]; [16]
  inhibition: 92.5%
[13]; BGB combination, concentration series, at 5 µM
  inhibition: 105%
[13]; at 0.5 µM
  inhibition: 63.4% (inactive)
[13]; cisplatin combination, concentration series, at 5 µM
  inhibition: 104%
[14]; at 0.5 µM
  inhibition: 68.8% (inactive)
[14]; measured here: combo with BGB IC20, at 0.5 µM
  inhibition: 69.1%
[14]; measured here: combo with cisplatin IC20, at 0.5 µM
  inhibition: 56.7%
